From the supplement of paper PMC12494721
Where a name gives a salt, the structure may show the parent alone.

Assays:
Conditions in all cases: incubation time: 27 h, anaerobic, 37 °C;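 for the amine columns active = adjusted P below 0.05 in both replicates with a change the same way and a mean fold change under 0.8 or over 1.25; inactive = the rest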
[1] = system: Clostridium sporogenes DSM 1664; experiment: growth (OD595) fold change vs plate DMSO controls (fold change (ratio)); higher = more growth
Method in brief: (§1)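 The 96-well mGAM cultures had been kept anaerobic for 27 h at 37 °C before being shaken and read at 595 nm. Blank subtraction, compound background correction with 20 µM compound solutions in water, and a calibration factor of 5 turned the readings into OD. Growth is given as the fold change versus the median of plate DMSO controls. Fold changes above 1.5 were set to NA, and the values are means of 2 biological replicates.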

Escherichia coli IAI1 [2] = experiment: as above
Method in brief: as §1

[3] = system: Klebsiella aerogenes DSM 30053; experiment: as above
Method in brief: as §1

[4] = system: Ruminococcus gnavus DSM 108212; experiment: as above
Method in brief: as §1

[5] = system: Klebsiella aerogenes DSM 30053; experiment: fold change of Histamine concentration vs plate DMSO controls (fold change (ratio)); higher = more amine produced, active = hit call of the paper (significant change in both replicates, either direction)
Method in brief: (§2)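 Amine values are fold changes relative to DMSO-only wells on the same plate. They derive from 27 h, 37 °C anaerobic mGAM cultures of four gut bacterial strains in 80 µL wells, dosed at 20 µM final, or 50 µM final for sweeteners. Extraction of the whole culture, LC–triple-quadrupole MS in dynamic MRM mode, external calibration curves and within-batch drift correction were used, with 2 biological replicates averaged.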

[6] = system: Clostridium sporogenes DSM 1664; experiment: fold change of Tryptamine concentration vs plate DMSO controls (fold change (ratio)); higher = more amine produced, active = hit call of the paper (significant change in both replicates, either direction)
Method in brief: as §2

[7] = system: Ruminococcus gnavus DSM 108212; experiment: as above
Method in brief: as §2

Escherichia coli IAI1 [8] = experiment: fold change of Putrescine concentration vs plate DMSO controls (fold change (ratio)); higher = more amine produced, active = hit call of the paper (significant change in both replicates, either direction)
Method in brief: as §2

[9] = system: Klebsiella aerogenes DSM 30053; experiment: as above
Method in brief: as §2

Escherichia coli IAI1 [10] = experiment: fold change of Cadaverine concentration vs plate DMSO controls (fold change (ratio)); higher = more amine produced, active = hit call of the paper (significant change in both replicates, either direction)
Method in brief: as §2

[11] = system: Klebsiella aerogenes DSM 30053; experiment: as above
Method in brief: as §2

[12] = system: Ruminococcus gnavus DSM 108212; experiment: fold change of 2-Phenylethylamine concentration vs plate DMSO controls (fold change (ratio)); higher = more amine produced, active = hit call of the paper (significant change in both replicates, either direction)
Method in brief: as §2

## CN(C)CCOC(C)(c1ccccc1)c1ccccn1 (centres undefined) [Doxylamine succinate] (20 µM)
[1]
  growth: 1.13
Escherichia coli IAI1 [2]
  growth: 0.972
[3]
  growth: 1.01
[4]
  growth: 1.05
[5]
  fold change of Histamine concentration: 1.01 (inactive)
[6]
  fold change of Tryptamine concentration: 0.943 (inactive)
[7]
  fold change of Tryptamine concentration: 0.988 (inactive)
Escherichia coli IAI1 [8]
  fold change of Putrescine concentration: 1.01 (inactive)
[9]
  fold change of Putrescine concentration: 1.01 (inactive)
Escherichia coli IAI1 [10]
  fold change of Cadaverine concentration: 0.924 (inactive)
[11]
  fold change of Cadaverine concentration: 1 (inactive)
[12]
  fold change of 2-Phenylethylamine concentration: 0.891 (inactive)

## CN1CCCN(C(c2ccccc2)c2ccc(Cl)cc2)CC1 (centres undefined) [Homochlorcyclizine dihydrochloride] (20 µM)
[1]
  growth: 1.12
Escherichia coli IAI1 [2]
  growth: 0.99
[3]
  growth: 1
[4]
  growth: 0.861
[5]
  fold change of Histamine concentration: 0.994 (inactive)
[6]
  fold change of Tryptamine concentration: 0.989 (inactive)
[7]
  fold change of Tryptamine concentration: 0.918 (inactive)
Escherichia coli IAI1 [8]
  fold change of Putrescine concentration: 1.03 (inactive)
[9]
  fold change of Putrescine concentration: 1.01 (inactive)
Escherichia coli IAI1 [10]
  fold change of Cadaverine concentration: 0.885 (inactive)
[11]
  fold change of Cadaverine concentration: 1.01 (inactive)
[12]
  fold change of 2-Phenylethylamine concentration: 0.983 (inactive)

## CCCCc1oc2ccccc2c1C(=O)c1cc(I)c(OCCN(CC)CC)c(I)c1 [Amiodarone hydrochloride] (20 µM)
[1]
  growth: 1.17
Escherichia coli IAI1 [2]
  growth: 1.02
[3]
  growth: 0.991
[4]
  growth: 0.65
[5]
  fold change of Histamine concentration: 1.06 (inactive)
[6]
  fold change of Tryptamine concentration: 1.1 (inactive)
[7]
  fold change of Tryptamine concentration: 0.75 (active)
Escherichia coli IAI1 [8]
  fold change of Putrescine concentration: 0.96 (inactive)
[9]
  fold change of Putrescine concentration: 1.02 (inactive)
Escherichia coli IAI1 [10]
  fold change of Cadaverine concentration: 1.04 (inactive)
[11]
  fold change of Cadaverine concentration: 0.985 (inactive)
[12]
  fold change of 2-Phenylethylamine concentration: 0.89 (inactive)

## Cc1cc2c(s1)Nc1ccccc1N=C2N1CCN(C)CC1 [Olanzapine] (20 µM)
[1]
  growth: 1.16
Escherichia coli IAI1 [2]
  growth: 1.13
[3]
  growth: 1.04
[4]
  growth: 1.19
[5]
  fold change of Histamine concentration: 0.961 (inactive)
[6]
  fold change of Tryptamine concentration: 0.966 (inactive)
[7]
  fold change of Tryptamine concentration: 0.922 (inactive)
Escherichia coli IAI1 [8]
  fold change of Putrescine concentration: 1.04 (inactive)
[9]
  fold change of Putrescine concentration: 0.988 (inactive)
Escherichia coli IAI1 [10]
  fold change of Cadaverine concentration: 0.945 (inactive)
[11]
  fold change of Cadaverine concentration: 0.999 (inactive)
[12]
  fold change of 2-Phenylethylamine concentration: 0.944 (inactive)

## C[C@@H]1CCC[C@H](C)N1NC(=O)c1ccc(Cl)c(S(N)(=O)=O)c1 [Clopamide] (20 µM)
[1]
  growth: 1.09
Escherichia coli IAI1 [2]
  growth: 0.983
[3]
  growth: 0.983
[4]
  growth: 1.04
[5]
  fold change of Histamine concentration: 1.07 (inactive)
[6]
  fold change of Tryptamine concentration: 1.07 (inactive)
[7]
  fold change of Tryptamine concentration: 1.02 (inactive)
Escherichia coli IAI1 [8]
  fold change of Putrescine concentration: 0.989 (inactive)
[9]
  fold change of Putrescine concentration: 1.03 (inactive)
Escherichia coli IAI1 [10]
  fold change of Cadaverine concentration: 1 (inactive)
[11]
  fold change of Cadaverine concentration: 1.01 (inactive)
[12]
  fold change of 2-Phenylethylamine concentration: 1.03 (inactive)

## CCCc1cc(=O)[nH]c(=S)[nH]1 [Propylthiouracil] (20 µM)
[1]
  growth: 0.934
Escherichia coli IAI1 [2]
  growth: 1.06
[3]
  growth: 0.995
[4]
  growth: 1.05
[5]
  fold change of Histamine concentration: 0.972 (inactive)
[6]
  fold change of Tryptamine concentration: 1.03 (inactive)
[7]
  fold change of Tryptamine concentration: 1.04 (inactive)
Escherichia coli IAI1 [8]
  fold change of Putrescine concentration: 1.05 (inactive)
[9]
  fold change of Putrescine concentration: 1.01 (inactive)
Escherichia coli IAI1 [10]
  fold change of Cadaverine concentration: 0.974 (inactive)
[11]
  fold change of Cadaverine concentration: 0.995 (inactive)
[12]
  fold change of 2-Phenylethylamine concentration: 1.03 (inactive)

## OC[C@@H](O)[C@@H](O)[C@H](O)[C@H](O)CO [Mannitol] (50 µM)
[1]
  growth: 1.02
Escherichia coli IAI1 [2]
  growth: 0.924
[3]
  growth: 0.982
[4]
  growth: 0.983
[5]
  fold change of Histamine concentration: 1.04 (inactive)
[6]
  fold change of Tryptamine concentration: 1.01 (inactive)
[7]
  fold change of Tryptamine concentration: 0.975 (inactive)
Escherichia coli IAI1 [8]
  fold change of Putrescine concentration: 0.919 (inactive)
[9]
  fold change of Putrescine concentration: 0.996 (inactive)
Escherichia coli IAI1 [10]
  fold change of Cadaverine concentration: 1.11 (inactive)
[11]
  fold change of Cadaverine concentration: 0.992 (inactive)
[12]
  fold change of 2-Phenylethylamine concentration: 0.976 (inactive)

## Nc1ncnc2c1ncn2C1OC(COP(=O)(O)O)C(O)C1O (centres undefined) [Adenosine 5'-monophosphate monohydrate] (20 µM)
[1]
  growth: 1.05
Escherichia coli IAI1 [2]
  growth: 1.01
[3]
  growth: 0.973
[4]
  growth: 0.96
[5]
  fold change of Histamine concentration: 1.07 (inactive)
[6]
  fold change of Tryptamine concentration: 1.01 (inactive)
[7]
  fold change of Tryptamine concentration: 1.02 (inactive)
Escherichia coli IAI1 [8]
  fold change of Putrescine concentration: 1.04 (inactive)
[9]
  fold change of Putrescine concentration: 1.02 (inactive)
Escherichia coli IAI1 [10]
  fold change of Cadaverine concentration: 0.991 (inactive)
[11]
  fold change of Cadaverine concentration: 0.987 (inactive)
[12]
  fold change of 2-Phenylethylamine concentration: 1.01 (inactive)

## O=C1CN2Cc3c(ccc(Cl)c3Cl)N=C2N1 [Anagrelide] (20 µM)
[1]
  growth: 0.955
Escherichia coli IAI1 [2]
  growth: 1.11
[3]
  growth: 1.05
[4]
  growth: 1.14
[5]
  fold change of Histamine concentration: 0.845 (inactive)
[6]
  fold change of Tryptamine concentration: 1.03 (inactive)
[7]
  fold change of Tryptamine concentration: 1.02 (inactive)
Escherichia coli IAI1 [8]
  fold change of Putrescine concentration: 1.05 (inactive)
[9]
  fold change of Putrescine concentration: 0.986 (inactive)
Escherichia coli IAI1 [10]
  fold change of Cadaverine concentration: 1.16 (inactive)
[11]
  fold change of Cadaverine concentration: 1.01 (inactive)
[12]
  fold change of 2-Phenylethylamine concentration: 0.962 (inactive)

## Cc1c(F)c(N2CCNC(C)C2)cc2c1c(=O)c(C(=O)O)cn2C1CC1 (centres undefined) [Grepafloxacin] (20 µM)
[1]
  growth: 0.0227
Escherichia coli IAI1 [2]
  growth: 0.0384
[3]
  growth: 0.142
[4]
  growth: 1.29
[5]
  fold change of Histamine concentration: 0.0669 (active)
[6]
  fold change of Tryptamine concentration: 0.0355 (active)
[7]
  fold change of Tryptamine concentration: 0.697 (inactive)
Escherichia coli IAI1 [8]
  fold change of Putrescine concentration: 0.738 (active)
[9]
  fold change of Putrescine concentration: 0.628 (active)
Escherichia coli IAI1 [10]
  fold change of Cadaverine concentration: 0.155 (active)
[11]
  fold change of Cadaverine concentration: 0.936 (inactive)
[12]
  fold change of 2-Phenylethylamine concentration: 0.731 (inactive)

## COc1cc2c(cc1OC)C(=O)C(CC1CCN(Cc3ccccc3)CC1)C2 (centres undefined) [Donepezil hydrochloride] (20 µM)
[1]
  growth: 1.2
Escherichia coli IAI1 [2]
  growth: 1.23
[3]
  growth: 1.02
[4]
  growth: 0.917
[5]
  fold change of Histamine concentration: 1.53 (inactive)
[6]
  fold change of Tryptamine concentration: 0.947 (inactive)
[7]
  fold change of Tryptamine concentration: 1.03 (inactive)
Escherichia coli IAI1 [8]
  fold change of Putrescine concentration: 1.24 (inactive)
[9]
  fold change of Putrescine concentration: 2.04 (inactive)
Escherichia coli IAI1 [10]
  fold change of Cadaverine concentration: 0.981 (inactive)
[11]
  fold change of Cadaverine concentration: 1.21 (inactive)
[12]
  fold change of 2-Phenylethylamine concentration: 1.08 (inactive)

## COc1cc(NS(=O)(=O)c2ccc(N)cc2)nc(OC)n1 [Sulfadimethoxine] (20 µM)
[1]
  growth: 0.79
Escherichia coli IAI1 [2]
  growth: 0.992
[3]
  growth: 1.1
[4]
  growth: 1.01
[5]
  fold change of Histamine concentration: 0.891 (inactive)
[6]
  fold change of Tryptamine concentration: 1.05 (inactive)
[7]
  fold change of Tryptamine concentration: 1.29 (active)
Escherichia coli IAI1 [8]
  fold change of Putrescine concentration: 0.887 (inactive)
[9]
  fold change of Putrescine concentration: 0.946 (inactive)
Escherichia coli IAI1 [10]
  fold change of Cadaverine concentration: 0.888 (inactive)
[11]
  fold change of Cadaverine concentration: 1.03 (inactive)
[12]
  fold change of 2-Phenylethylamine concentration: 1.53 (active)
